Results: PubChem BioAssay (NCI)
About 83,000 compounds went through this panel and 20% of them were active in at least one assay; those are over-represented in the sample as a whole.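 Single-concentration screen, 48 h exposure, 96-well plates. Endpoint: percent growth. Below 10 = active.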 Values without a mark were called inactive. Active and inactive are the calls of the source.

What was measured:
Experiment in all cases: NCI-60 one-dose screen, 48 h (100 = growth as untreated, 0 = no growth, -100 = all killed)
Conditions in all cases: 10 µM unless noted
NCI-H23 lung = system: NCI-H23 lung
NCI-H226 lung = system: NCI-H226 lung
NCI-H322M lung = system: NCI-H322M lung
HOP-62 NSCLC = system: HOP-62 NSCLC
NCI-H460 lung = system: NCI-H460 lung
HOP-92 NSCLC = system: HOP-92 NSCLC
NCI-H522 lung = system: NCI-H522 lung
A549/ATCC NSCLC = system: A549/ATCC NSCLC
786-0 renal = system: 786-0 renal
COLO 205 colon = system: COLO 205 colon
DU-145 prostate = system: DU-145 prostate
K-562 leukemia = system: K-562 leukemia
MALME-3M melanoma = system: MALME-3M melanoma
RXF 393 renal = system: RXF 393 renal
SF-268 CNS = system: SF-268 CNS
SF-295 CNS = system: SF-295 CNS
SF-539 CNS = system: SF-539 CNS
UACC-257 melanoma = system: UACC-257 melanoma
M14 melanoma = system: M14 melanoma
MDA-MB-231 breast = system: MDA-MB-231 breast

SMILES | growth (NCI-H23 lung) | growth (NCI-H226 lung) | growth (NCI-H322M lung) | growth (HOP-62 NSCLC) | growth (NCI-H460 lung) | growth (HOP-92 NSCLC) | growth (NCI-H522 lung) | growth (A549/ATCC NSCLC) | growth (786-0 renal) | growth (COLO 205 colon) | growth (DU-145 prostate) | growth (K-562 leukemia) | growth (MALME-3M melanoma) | growth (RXF 393 renal) | growth (SF-268 CNS) | growth (SF-295 CNS) | growth (SF-539 CNS) | growth (UACC-257 melanoma) | growth (M14 melanoma) | growth (MDA-MB-231 breast)
CN1C(=O)CNC(=O)[C@H](NC(=O)c2nc3ccccc3cc2O)CSSC[C@H]1C(=O)NCCCc1nc2ccccc2cc1O | 67.2% | 85.8% | 70.6% | 81.8% | 13.4% | 120% | 60.4% | 48.3% | 113% | -9.63% (active) | 42.3% | 18.4% | 110% | 102% | 49.5% | 91.9% | 82% | 83.9% | 14.3% | 
CCC(C)(c1cc(C(C)(C)C)c(O)c(C(C)(C)C)c1)c1cc(C(C)(C)C)c(O)c(C(C)(C)C)c1 | 96.2% | 100% | 98% | 92.4% | 106% | 92.9% | 86.4% | 93.5% | 99.2% | 107% | 101% | 91.4% | 94% | 104% | 95.4% | 96.6% | 105% | 94.8% | 98.5% | 
O=C(O)CCC/C=C\C[C@H]1C=CC(=O)/C1=C/C[C@@H](O)CCc1cccc(C(F)(F)F)c1 | -22.1% (active) | -39.5% (active) | 11.3% | -31.9% (active) | -65.1% (active) | -20.6% (active) | -62.7% (active) | -7.82% (active) | -31.3% (active) | -38.1% (active) | 13.6% | 3.71% (active) | 79.1% | -65.7% (active) | 3.06% (active) | -40.4% (active) | -1.94% (active) | -5.2% (active) | -16.2% (active) | 
Cc1nc(/N=C(\N)NC(=O)Nc2ccccc2Cl)sc1C | 42.6% | 68% | 51% | 45% | 12.1% | 64.6% | 18.6% | 47.8% | 57.1% | 12.2% | 13.2% | 13.1% | 53.1% | 4.01% (active) | 60.6% | 12.6% | 0.177% (active) | 69.5% | 24% | 50.5%
COc1cccc(Oc2ccccc2NC(=O)CNC(=O)c2cccc3ccccc23)c1 | 31.6% [5 µM] | 53.7% [5 µM] | 32.6% [5 µM] | 35.3% [5 µM] | 6.08% [5 µM] (active) | 31.6% [5 µM] | -10.3% [5 µM] (active) | 26.8% [5 µM] | 28.4% [5 µM] | -13.5% [5 µM] (active) | 5.14% [5 µM] (active) | 11.8% [5 µM] | 51.3% [5 µM] | 52.4% [5 µM] | 34.6% [5 µM] | 14.6% [5 µM] | -7.85% [5 µM] (active) | 83.6% [5 µM] | -6.36% [5 µM] (active) | 7.29% [5 µM] (active)
COC(=O)C(Cc1ccccc1)NC(=O)NC(=O)NC(=O)CI (stereo not drawn) | 63.2% | 82.9% | 108% | 102% | 92.3% | -26% (active) | -82.1% (active) | 99.8% | -3.88% (active) | 25.4% | 91.2% | -18.8% (active) | -71% (active) | 63.9% | 71.8% | 103% | 87.7% | 103% | 35.2% | 
COc1ccc(CN2c3ccccc3CCc3ccccc32)cc1F | 38.7% | 52.9% | 57.6% | 36.8% | 6.64% (active) | 36.4% | -36% (active) | 21.2% | 33.9% | -13.9% (active) | 8.55% (active) | 6.04% (active) | 84.3% | 17.8% | 38.9% | 11.7% | -16.2% (active) | 62% | -8.51% (active) | 17.5%
Clc1ccc2c(c1)N(CCCN1CCCC1)c1ccccc1S2 | 62.5% | 88.2% | 36.3% | 56.4% | 30% | -4.23% (active) | 71.1% | 58.6% | 45.1% | -30.8% (active) | 59.1% | 0.508% (active) | 7.63% (active) | 23.6% | 30% | 54.6% | 15.3% | 85.8% | -47% (active) | 
CCCCCCCNC(=O)CCCNc1ncnc2c1ncn2-c1cccc(C(C)O)c1 (stereo not drawn) | 90.7% | 79.3% | 108% | 95.9% | 99.8% | 96.6% | 80.9% | 94.5% | 97.3% | 92.9% | 94.4% | 41.6% | 84.8% | 89.9% | 83.8% | 93.6% | 94.1% | 121% | 89.3% | 
CC1Cc2c(ncn3c(-c4ccc(F)cc4)nnc23)N(C)c2ccccc21 (stereo not drawn) | 73.4% | 33.2% | 2.19% (active) | 59.5% | 5% (active) | 35.9% | 63% | 16.3% | 29.9% | 43.6% | 63.8% | 70.4% | 37.4% | 66.4% | 56.6% | 74.1% | 74.9% | 69.7% | 59.4% | 
COc1ccc2c(c1)C(C)Cc1c(ncnc1-n1c(C)nc3ccccc31)N2C (stereo not drawn) | 30.2% | 63.7% | 39.5% | 33.6% | 7.77% (active) | -4.69% (active) | 20.9% | 35.2% | 29.2% | -11.3% (active) | 24.2% | 11% | 58.1% | 14.2% | 42.5% | 6.04% (active) | 5.97% (active) | 68.3% | 14.5% | 
N#CC1=C(N)Oc2c(sc3c(Br)cccc23)C1c1ccc(Br)cc1 (stereo not drawn) | 20.4% | 57.1% | 42.3% | 22% | 6.62% (active) | 34.7% | -7.13% (active) | 25.5% | 17.1% | -49.5% (active) | 8.77% (active) | 8.24% (active) | 60% | -2.19% (active) | 33.9% | 0.128% (active) | -14.2% (active) | 41.4% | -0.594% (active) | 
CC/C=C\C[C@@H]1C/C=C2/C(=O)C=C[C@H]2C/C=C\CCCC(=O)O1 | -32.1% (active) | -20% (active) | -54.5% (active) | -14% (active) | -48.6% (active) | -25.8% (active) | -83.4% (active) | -26.7% (active) | -88.4% (active) | -64.2% (active) | -66.8% (active) | -0.441% (active) | -41.1% (active) | -80.6% (active) | -57.6% (active) | -18.1% (active) | -64.3% (active) | -41.7% (active) | -48.8% (active) | 
CCCCC[C@H](O)C/C=C1/C(=O)C=C[C@@H]1C/C=C\CCCC(=O)O | 74.6% | 83.7% | 91.1% | 84.1% | 66.9% | 97.2% | 46.3% | 81% | 83.3% | 78% | 67.8% | 30.1% | 116% | 87.9% | 67% | 93.7% | 92.8% | 85.8% | 70.1% | 
O=C(O)c1cn(C2CC2)c2cc(N3CCN(C(=O)Nc4nc(-c5ccccc5)cs4)CC3)c(F)cc2c1=O | 9.06% (active) | 46.8% | 31.4% | 26% | 5.5% (active) | -21.5% (active) | -2.04% (active) | 7.93% (active) | 22.5% | 51% | 17.2% | 17.1% | 23.9% | 42.7% | 23.3% | 10.6% | 21% | 9.92% (active) | 31.6% | 
